LmPK inh – inhibitors of Leishmania mexicana pyruvate kinase | Q27686 | purified LmPK, Kinase-Glo ATP luminescence, 1 h | Potency, µM (series often up to 57.5 µM), without a hit: at the highest dose activity change, negative = inhibition, usual class: inhibitors | hit rate 0.37% among 290,000; note: % is set by controls: 0 for no effect and ±100 for the full control effect
Target sequence (Q27686 whole entry, looked up): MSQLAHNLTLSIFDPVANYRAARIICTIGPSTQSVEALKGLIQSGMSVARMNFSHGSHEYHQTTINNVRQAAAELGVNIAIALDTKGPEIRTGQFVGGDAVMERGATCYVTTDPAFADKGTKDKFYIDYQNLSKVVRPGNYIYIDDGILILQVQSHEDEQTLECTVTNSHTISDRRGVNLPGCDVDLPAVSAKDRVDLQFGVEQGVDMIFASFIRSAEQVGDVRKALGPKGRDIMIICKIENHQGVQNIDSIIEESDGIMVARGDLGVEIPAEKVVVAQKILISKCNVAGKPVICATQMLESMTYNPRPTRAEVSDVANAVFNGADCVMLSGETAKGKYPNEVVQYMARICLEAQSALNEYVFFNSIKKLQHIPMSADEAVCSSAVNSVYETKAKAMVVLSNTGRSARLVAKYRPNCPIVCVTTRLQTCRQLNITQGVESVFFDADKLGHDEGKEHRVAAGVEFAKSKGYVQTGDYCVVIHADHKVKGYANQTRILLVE
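Purified LmPK (0.1 nM) with 0.5 mM PEP and 0.1 mM ADP in imidazole buffer pH 7.2 with MgCl2/KCl, 1 h at room temperature. ATP formed was read by luciferase luminescence and normalized to no-enzyme and uninhibited controls.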
Tb PYK inh – T. brucei pyruvate kinase inhibition; Q57TT1; TbPYK enzyme, Kinase-Glo Plus ATP luminescence, 45 min; Potency, µM (doses to about 76.8 µM), for inactives: top-dose activity, negative = inhibition, actives largely listed as inhibitors; hit rate 0.12% among 410,000; note: % is set by controls: 0 for no effect and ±100 for the full control effect; nearly all actives have a fitted effect of over 50% in size
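Readout: single end-point luminescence (Kinase-Glo Plus, 10 min). Reaction conditions were TbPYK/substrate plus 130 uM ADP, 45 min at RT, pH 7.2 TEA buffer. No-enzyme wells served as controls, and data were normalized before concentration-response fitting.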
SARS PLP yeast – SARS-CoV PLP inhibition in yeast | hit rate 0.19% among 330,000 | S. cerevisiae expressing SARS-CoV PLpro, growth rescue | Potency, µM (titrated, usually from 32.9 µM), without a hit: top-dose activity, positive = growth rescue, usual class: activators; calls by dose curve; note: 0% is about no effect; nearly all actives have a fitted effect of over 55% in size
Sm TGR inh – S. mansoni TGR enzyme inhibition; Q962Y6; purified TGR, DTNB reduction, TNB absorbance 405 nm; Potency, µM (top dose mostly 114 µM), for inactives: at the highest dose activity change, negative = inhibition, hits mostly inhibitors; hit rate 3% among 360,000; AID 485364; note: % is set by controls: 0 for no effect and ±100 for the full control effect; nearly all actives have a fitted effect of over 60% in size
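Kinetic colorimetric format: TGR-catalysed, NADPH-driven DTNB reduction monitored via TNB absorbance. Enzyme dispensed at 20 nM; compound exposure 15 min at room temperature before reaction start.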
RE007 growth inh – less growth of the S. pombe RE007 Vpr strain; S. pombe RE007 Vpr strain, BacTiter-Glo ATP luminescence, 24 h; Potency, µM (doses to about 92.2 µM), without a hit: at the highest dose activity change, negative = less growth, hits mostly inhibitors; hit rate 0.21% among 360,000; AID 651644; active = well fitted falling curve with a large enough effect; inconclusive = small, poorly fitted or top-dose-only effect; inactive = no such curve, though single readings can be large or run the other way; note: % is set by controls: 0 for no effect and ±100 for the full control effect; nearly all actives have a fitted effect of over 50% in size
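Fission yeast strain RE007, carrying one chromosomally integrated HIV-1 vpr copy, was seeded at OD 0.01 in PMG+AL medium with 23 nL pinned compound. After 24 h at 30 °C and 99% humidity, viability was read by BacTiter-Glo luminescence.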
NS1 inh – blocks influenza NS1 protein function; hit rate 0.4% among 270,000; Potency, µM (doses to about 46.1 µM), without a hit: top-dose activity, positive = more growth; calls by dose curve; note: actives are rising curves; nearly all actives have a fitted effect of over 50% in size
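Recovery from NS1-induced slow growth read by OD600 in budding yeast switched to galactose assay medium (pH 6.0, -URA) at 1:100 dilution. Compound 23 nl per well; the matching strain lacking NS1 serves as control.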
* marks the source's active call; other numbers are inactive results; ? = inconclusive; · = not tested or not shown; [ ] = remark or other dose. Shown are actives, neighbours in structure and some others; about 3.3% of the full set was active somewhere. Unless noted, calls come from the whole dose curve; as a rule, active = well fitted curve in the direction sought with a large enough effect; inconclusive = small, poorly fitted or top-dose-only effect, or another doubt; inactive = no such curve, though single readings can be large; an effect the other way counts as inactive or inconclusive. Potency is the fitted concentration of half-maximal effect.

SMILES	LmPK inh	Tb PYK inh	SARS PLP yeast	Sm TGR inh	RE007 growth inh	NS1 inh
COc1cc(C(=O)NCCc2sc(-c3cccc(F)c3)nc2C)cc(OC)c1OC	·	13.4%	·	1.3%	·	·
Cc1c(Cl)cccc1NC(=O)CN1C(=O)CCn2nc(-c3cccn3C)cc21	·	-1.3%	·	-5.4%	·	·
COc1ccc2c(c1)CC/C(=C\C=C\c1ccccc1)C2=O	3.4%	-5.5%	2.9%	44.7µM*	-12.6%	-27.3%
CCn1ccnc1C(O)c1ccc(N(C)C)cc1 (stereo not drawn)	7.8%	6.8%	-1.7%	10µM*	14.2%	1.0%
O=C1Nc2ccccc2C1Cc1ccc(OC(F)(F)F)cc1 (stereo not drawn)	2.9%	-6.6%	-0.8%	-6.2%	2.3%	13.4%
COc1ccc(-n2c(CN3CCOCC3)nc3ccc([N+](=O)[O-])cc3c2=O)c(OC)c1	0.2%	-7.0%	0.8%	44.7µM*	-1.2%	15.5%
O=C(CCl)N(CCCNC(=O)C(F)(F)F)c1ccc([N+](=O)[O-])cc1	-4.6%	-4.4%	-0.1%	2.82µM*	-1.7%	0.6%
COC(=O)c1ccc(N2C(=O)CC(SCCN)C2=O)cc1 (stereo not drawn)	-2.8%	0.9%	-25.9%	?	-10.9%	18.1%
COc1ccc(Cl)cc1NC(=O)CN(C)C1CCS(=O)(=O)C1 (stereo not drawn)	·	0.2%	1.8%	50.1µM*	6.6%	·
O=C1NCCN(Cc2ccoc2)C1CC(=O)N(Cc1ccccc1)CC1CCC1 (stereo not drawn)	6.2%	-7.0%	-0.4%	10µM*	1.8%	1.8%
CCOC(=O)C(Cc1ccccc1)C1(C)Oc2ccccc2O1 (stereo not drawn)	·	·	·	·	12.1%	·
O=C(NNC1CC(=O)N(c2ccc(F)cc2)C1=O)c1cccnc1 (stereo not drawn)	1.0%	3.9%	-0.6%	7.94µM*	6.8%	0.7%
CC(C)CCNC(=O)c1cn(C)c2ccc(S(=O)(=O)N3CCOCC3)cc2c1=O	·	0.2%	·	-8.9%	·	·
CCOC(=O)c1sc(=S)n(-c2ccccc2)c1NC(C)=O	-6.0%	-6.5%	2.4%	44.7µM*	-4.2%	0.8%
COc1ccccc1N1CCN(Cc2cc3c(cc2O)OCO3)CC1	-3.8%	-2.4%	3.4%	1.78µM*	-18.2%	2.8%
COC(=O)CCCC1=CC2=CC(=O)C(C)(OC(=O)c3cccs3)C(=O)C2=CN1CCc1c[nH]c2ccccc12 (stereo not drawn)	-6.2%[11.5 µM]	2.3%	0.2%	?	-3.9%	13.8%
COc1cc2cc(C(=O)NCCc3ccccc3)[nH]c2cc1OC	-0.9%	-3.9%	0.2%	89.1µM*	12.3%	-2.8%
Cc1ccc(CCNC(=O)CCCn2c(=O)c3ccccc3n(CC(=O)Nc3cc(Cl)ccc3C)c2=O)cc1	·	0.7%	·	0.9%	·	·
O=c1cc(CCl)nc2sc3ccccc3n12	-2.5%	5.7%	-8.4%	39.8µM*	-18.3%	·
CCOc1ccc(C2C(C(=O)c3ccco3)=C(O)C(=O)N2CCN2CCOCC2)cc1OCC (stereo not drawn)	-3.3%	2.4%	11.0%	?	9.2%	1.5%
C/C(=C(\CCO)SSCC1CCCO1)N(C=O)Cc1cnc(C)nc1N (stereo not drawn)	·	4.8%	·	·	·	·
COC(=O)c1cccc(-c2ccc(C(c3c(C)[nH][nH]c3=O)c3c(C)[nH][nH]c3=O)o2)c1	-4.5%	-10.9%	2.2%	14.1µM*	-5.9%	·
CCC(=O)O	·	-0.5%	·	·	·	·
CCc1cccc(NC(=O)C(CC)n2nc(C)c3sc4ccccc4c3c2=O)c1 (stereo not drawn)	·	-5.1%	·	34.7%	·	·
CCc1cc(SC#N)cc(C)c1NC(=O)CCl	-2.2%	-7.9%	-18.2%	10µM*	22.7%	-24.2%
SMILES	LmPK inh	Tb PYK inh	SARS PLP yeast	Sm TGR inh	RE007 growth inh	NS1 inh
O=C(C1CCCO1)N1CCN(Cc2c(O)ccc3ccccc23)CC1 (stereo not drawn)	3.2%	0.3%	-10.6%	0.501µM*	-14.1%	11.3%
CC(C)(C)c1ccc(Oc2nc3ccccn3c(=O)c2/C=C(\C#N)c2nc3ccccc3s2)cc1	·	-24.7%	·	3.16µM*	·	·
CN(C)S(=O)(=O)c1cccc(COC(=O)c2ccc(Cl)cc2O)c1	0.9%	-4.2%	-5.9%	-4.0%	5.5%	0.7%
CCn1c(CN2CCN(c3ccc(OC)cc3)CC2)nc2cc(S(=O)(=O)N(C)C)ccc21	-0.3%	-6.2%	0.4%	-16.9%	8.3%	-1.4%
Oc1ccc2c3c1O[C@H]1c4[nH]c5ccccc5c4C[C@@]4(O)C(C2)N(CC2CC2)CC[C@]314	15.1%	·	0.8%	17.8µM*	·	·
COc1ccc(OC)c(C2C(C(=O)N3CCCCC3)=C(C)Nc3nc4ccccc4n32)c1 (stereo not drawn)	·	-3.7%	·	7.2%	·	·
Cc1cccc2nc(=S)n(C(=O)c3ccco3)n12	12.6µM*	-20.1%	-8.4%	22.4µM*	-22.5%	14.4%
COc1ccc(-n2c(CCC(=O)O)ccc2-c2ccc(F)cc2)c(OC)c1	3.9%	-3.8%	-1.2%	44.7µM*	7.9%	3.0%
O=C(CCS(=O)(=O)c1nc(-c2cccs2)cc(C(F)(F)F)n1)Nc1ccc(OC(F)(F)F)cc1	·	?	·	-5.6%	·	·
O=C1C(c2ccc(F)cc2)N(CCc2ccccc2)C(=O)CN1C1CCCCCC1 (stereo not drawn)	·	1.2%	·	2.5%	·	·
Cc1ccc(NC(=O)CNC(=O)OCc2ccccc2)cc1C	-8.2%	2.9%	0.2%	0.112µM*	1.1%	-8.1%
COc1ccc(-c2noc(CCC(=O)NCCc3ccccc3)n2)cc1	0.3%	-0.3%	-2.5%	6.4%	1.2%	-6.7%
O=C(C1=NN(c2ccccc2)C2C(=O)N(c3ccccc3)C(=O)C12)c1ccccc1 (stereo not drawn)	0.4%	-4.5%	-17.1%	7.7%	19.1%	?
CC(=O)c1cccc(-n2c(CCC(=O)O)ccc2-c2ccccc2)c1	-1.8%	-16.8%	-1.2%	17.8µM*	-16.2%	3.1%
Cc1ccc(C)c(NC(=O)c2ccc(CN3CC(=O)N4CCCCC4C3=O)cc2)c1 (stereo not drawn)	·	-0.5%	·	-1.7%	·	·
Cc1ccc(-c2cc(C(=O)NCc3ccco3)c3ccccc3n2)o1	9.1%	?	-8.2%	17.8µM*	-18.4%	-10.3%
CCc1ccc(NC(=O)N2CC(C)Oc3ccc(C)cc32)cc1 (stereo not drawn)	·	6.2%	·	-10.6%	·	·
Cc1ccc(S(=O)(=O)Cc2ccc(C(=O)N3CCC(C)CC3)cc2)cc1	-8.1%	-6.4%	1.3%	-15.8%	18.0%	-6.0%
Cc1cc(C)c2c(=O)c3c(oc2c1)C(=O)N(Cc1ccc(F)cc1)C3c1cccc(O)c1 (stereo not drawn)	·	-12.0%	·	1.3%	·	·
